# PfHsp90 set2 – inhibits growth of yeast expressing Plasmodium falciparum Hsp90. 0.32% of 310,000 active. inhibition, % at 9.4 µM. S. cerevisiae expressing PfHsp90, BacTiter-Glo ATP, 48 h; yeast lacking PDR1 and PDR3 efflux regulators. AID 504621;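 active = every replicate shows inhibition above about 80%, whatever the replicate mean, limit read from the data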;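 note: 0% = DMSO neutral controls and 100% = 20 µM radicicol positive controls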
# tim10-1 inh – tim10-1 yeast growth inhibition; AID 463190; inhibition, % at 20 µM; 2.2% of 330,000 active; S. cerevisiae tim10-1 ts strain growth, BacTiter-Glo, 24 h;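 active = inhibition of at least 40%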;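 note: mutant grown at 25 °C; 0% = DMSO wells with yeast and 100% = wells holding no yeast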
# TIM10 inh – growth inhibitors of TIM10 yeast strain; S. cerevisiae TIM10 strain growth, BacTiter-Glo luminescence, 24 h; inhibition, % at 10 µM; 1.4% of 330,000 active;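 active = inhibition of 40% or more at the single tested concentration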;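 note: wild-type TIM10 isogenic control strain grown at permissive 25 °C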
# tim23-1 inh – tim23-1 yeast growth inhibition; 1.3% of 330,000 active; inhibition, % at 20 µM; S. cerevisiae tim23-1 growth, BacTiter-Glo luminescence, 24 h;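 active = growth inhibition of the mutant yeast at or above 50%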;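 note: temperature-sensitive mutant grown at 25 °C; plate controls were DMSO-treated mutant yeast for no effect and medium wells lacking yeast for full effect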
# NLRP3 yeast inh – NALP3 inhibition in yeast. 0.39% of 330,000 active. inhibition, % at 10 µM. Yeast reconstituted NLRP3/ASC/caspase-1, beta-gal luminescence, 24 h. AID 2825;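 active = inhibition of 50% or more; inactive = inhibition below 50%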;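 note: plate controls were induced DMSO wells for no effect and uninduced yeast grown without galactose for full effect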
# tim10-1 confirm – tim10-1 yeast growth inhibition, confirmed | shares compounds with tim10-1 inh | S. cerevisiae tim10-1 ts strain growth, BacTiter-Glo, 24 h | inhibition, % at 20 µM | 56% of 7,400 active | AID 463213;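 active = inhibition of yeast growth at or above a set limit in either of two repeat tests at 20 µM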;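 note: tim10-1 mutant grown at permissive 25 °C to find synthetic lethal compounds; 0% = DMSO yeast wells and 100% = medium wells without yeast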
# tim10 confirm – confirmation of TIM10 yeast growth inhibitors; S. cerevisiae tim10 strain growth, BacTiter-Glo luminescence, 24 h; shares compounds with TIM10 inh; 63% of 4,600 active; inhibition, % at 10 µM; AID 463215;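 active = inhibition of yeast growth at or above a set limit in either of two replicates at 10 µM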;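 note: this counterscreen used the strain with wild-type TIM10; 0% = yeast with DMSO and 100% = medium wells lacking yeast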
# tim23-1 confirm – confirmation of tim23-1 mutant yeast growth inhibitors; S. cerevisiae tim23-1 growth, BacTiter-Glo luminescence, 24 h; inhibition, % at 20 µM; 83% of 4,400 active; shares compounds with tim23-1 inh; AID 463218;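 active = inhibition above about 39% in either of two replicate wells at 20 µM, limit read from the data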;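 note: temperature-sensitive tim23-1 mutant grown at 25 °C; 0% = DMSO wells with yeast and 100% = medium wells without yeast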
# * marks the source's active call; other numbers are inactive results; · = no result given. Rows were chosen to be rich in hits. Some 3.7% of all compounds tested hit in one or more screens of this group.
SMILES,PfHsp90 set2,tim10-1 inh,TIM10 inh,tim23-1 inh,NLRP3 yeast inh,tim10-1 confirm,tim10 confirm,tim23-1 confirm
O=C(Nc1ccc(N2CCCCC2)cc1)c1ccc([N+](=O)[O-])o1,4.3,59.4*,45.2*,73.9*,11.2,47.3*,38.0*,69.7*
O=C(Nc1nnc(-c2cccs2)s1)c1cccc(F)c1,7.2,0.1,-6.1,-15.3,-15.2,·,·,·
O=C(NC(=S)NC1C2CC3CC(C2)CC1C3)c1ccccc1 (stereo not drawn),-1.0,47.7*,40.8*,53.9*,40.0,39.1*,21.9,66.8*
Cc1ccc(C(C)C)cc1NC(=O)Nc1ccc([N+](=O)[O-])cc1,31.6,75.7*,68.5*,74.7*,45.4,79.3*,67.2*,83.0*
CNC(=O)c1c(NC(=O)c2ccco2)sc2c1CCCC2,1.4,58.4*,25.7,57.8*,20.5,38.5*,·,48.5*
Cc1cccc2sc(NS(C)(=O)=O)nc12,20.5,-3.8,-2.7,3.9,2.3,·,·,·
O=C(/C=C/c1ccccc1[N+](=O)[O-])c1ccccc1Br,103.5*,62.6*,63.7*,79.9*,41.8,72.8*,69.7*,78.8*
O=S(=O)(c1ccc(SCCOc2ccc(Cl)cc2)nc1)N1CCCC1,-26.2,23.1,14.5,42.2,-13.8,·,·,·
NN(Cc1ccccc1)C(=S)Nc1ccc(Cl)c(Cl)c1,6.0,41.2*,49.6*,71.4*,7.7,66.2*,51.1*,68.8*
CC1=CC(C)(C)N(C(=O)c2ccccc2)c2ccccc21,-20.5,29.0,15.6,24.8,3.8,·,·,·
c1ccc(-n2cnc3cc(NCc4cccs4)ccc32)cc1,-4.3,45.6*,51.8*,51.2*,1.8,33.0*,46.1*,70.2*
N#CC(C#N)=C(Nc1ccc(F)cc1)SCc1cccc(Br)c1,-12.8,·,·,·,·,·,·,·
CCOc1ccc(S(=O)(=O)N(CC)CC)cc1NC(=O)CSCc1c(C)noc1C,·,24.2,9.4,19.2,18.0,·,·,·
N#C/C(=C\c1ccco1)Sc1nc2ccccc2s1,21.0,50.4*,56.2*,58.1*,48.9,58.2*,44.4*,50.8*
Cc1cc(=O)[nH]c(SCC(=O)C23CC4CC(CC(C4)C2)C3)c1C#N,23.3,66.0*,72.7*,74.2*,14.5,60.2*,58.7*,48.9*
COc1ccc(C(=S)N2CCOCC2)cc1OC(=O)c1ccc([N+](=O)[O-])cc1[N+](=O)[O-],1.8,60.3*,71.0*,58.5*,9.2,74.2*,68.2*,68.3*
O=C(Oc1ccccc1C(=S)N1CCOCC1)c1ccc([N+](=O)[O-])cc1[N+](=O)[O-],5.9,56.4*,45.1*,53.8*,8.8,48.5*,48.7*,52.0*
CCN(C(=O)COC(=O)c1ccc(-n2c(C)ccc2C)cc1)c1c(N)n(Cc2ccccc2)c(=O)[nH]c1=O,-4.7,·,·,·,·,·,·,·
O=C(N/C(=C\c1cccc([N+](=O)[O-])c1)C(=O)N1CCOCC1)c1cccc(Br)c1,20.1,7.9,1.0,9.0,11.6,·,·,·
CCOC1=CC(=O)OC(c2ccccc2)C1 (stereo not drawn),19.2,·,·,·,·,·,·,·
CCCCn1c(N)c(N(CC(C)C)C(=O)c2ccc(N3C(=O)CCC3=O)cc2)c(=O)[nH]c1=O,·,-5.1,13.0,-2.4,27.2,·,·,·
O=C1c2ccccc2S(=O)(=O)c2cc(N3CCC(C(=O)N4CCCCC4)CC3)ccc21,·,4.8,8.7,15.6,11.7,·,·,·
Cc1nn(-c2ccccc2)c(Cl)c1/C=C(\C#N)C(=O)NC(C)C,-10.4,55.9*,53.2*,72.9*,34.5,72.5*,55.7*,59.8*
Cc1cc(O)c(C(=O)/C=C/c2ccc(Cl)cc2)c(=O)o1,4.0,47.2*,32.8,53.3*,13.6,39.6*,·,51.6*
CCc1sc(C(=O)Nc2ccc(N3CCOCC3)cc2)cc1C,-4.2,24.1,0.7,26.0,24.0,·,·,·
SMILES,PfHsp90 set2,tim10-1 inh,TIM10 inh,tim23-1 inh,NLRP3 yeast inh,tim10-1 confirm,tim10 confirm,tim23-1 confirm
CCOC(=O)c1c(C)oc2c(F)c(F)c(F)c(F)c2c1=O,·,41.6*,23.7,73.8*,3.7,14.4,·,48.0*
Cc1cccc(CS(=O)(=O)c2nnc([C@H](Cc3ccccc3)NC(=O)OC(C)(C)C)o2)c1,111.9*,68.9*,54.0*,55.1*,18.2,50.6*,51.8*,60.5*
Cc1c(C(=O)OCC(=O)NCc2ccco2)cccc1[N+](=O)[O-],5.7,0.6,1.8,-6.7,9.5,·,·,·
COCCSc1nnc(NC(=O)CCS(=O)(=O)c2ccccc2)s1,28.5,27.0,11.4,17.1,15.1,·,·,·
CC(C)N(C(=O)CN1C(=O)NC(c2ccccc2)(c2ccccc2)C1=O)C(C)C,-23.4,-21.7,8.2,-5.3,-4.5,·,·,·
N#Cc1c([N+](=O)[O-])cc([N+](=O)[O-])cc1S(=O)(=O)Cc1ccccc1,-6.1,62.4*,53.9*,67.1*,0.4,61.2*,64.3*,87.1*
OC(COCCOc1ccc(Br)cc1)CN1CCN(Cc2ccccc2)CC1 (stereo not drawn),-4.4,4.7,7.4,8.6,27.6,·,·,·
Cc1nc(N2CCN(Cc3ccc(Cl)cc3)CC2)c2oc3ccccc3c2n1,-24.8,53.0*,42.0*,53.6*,-2.1,36.4*,49.0*,43.4*
COc1ccc(-c2nc(-c3ccccc3)c(-c3cccs3)[nH]2)cc1OC,-8.2,41.0*,34.1,54.7*,-23.8,33.8*,·,63.0*
CC1CCN(C(=O)c2ccc3c(c2)NC(=O)/C(=C/c2ccccc2)S3)CC1,-17.2,42.3*,-7.2,50.4*,15.5,0.6,·,47.5*
CCOc1ccccc1C(=O)N/N=C/c1coc2ccc(Cl)cc2c1=O,22.6,67.1*,70.7*,68.3*,-12.4,53.8*,21.6,68.9*
CCOC(=O)Cc1cc(-c2ccc(OC)cc2)nc2ccc3ccccc3c12,20.9,13.9,8.8,6.1,14.8,·,·,·
CCOc1ccc(C=NN2CCCCCC2)cc1OCC,-13.1,·,·,·,·,·,·,·
O=C(Nc1ccc(F)cc1)C1C(c2ccccc2)C1(Cl)Cl (stereo not drawn),-35.1,48.3*,41.4*,59.2*,27.6,38.7*,-9.7,40.3*
Cc1oc(=O)c(NC(=O)c2cccc(Cl)c2)cc1C(=O)c1ccccc1,·,62.5*,51.2*,47.6,19.9,61.5*,43.4*,·
CCN(CC)c1ccc(/C=N/Nc2ccc(C)cc2)c(O)c1,-3.7,·,·,·,·,·,·,·
COc1ccccc1OCc1cc(C(=O)N2CCN(C)C(c3ccccc3)C2)no1 (stereo not drawn),106.9*,52.3*,28.7,54.9*,36.2,27.5,·,37.0
